About 2,000 (36%) of roughly 5,500 compounds were called active. Inconclusive results (about 18%) are left out. No stated cut-off is given here; in the data, active means normalized growth mostly below about 0.91 (no sharp cut-off); inconclusive means no clear call, values can overlap the other calls; inactive means mostly above about 0.92. This is one part of the list.
Assay: chemical genetic growth profiling, strain panel (AID 1159580);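 further: tested at 20 µM; growth read once vehicle control cultures reached saturation at 30 °C; 1 = growth at the plate median or of vehicle wells; lower values mean less growth of the strain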
Details: S. cerevisiae deletion strains, growth OD

Measured: normalized growth

CC(C)=CCC/C(C)=C/CC/C(C)=C/CSc1ccccc1C(=O)O
inactive: locus YAL013W, strain DEP1, hits give low values 0.944 | locus YAL040C, strain CLN3, hits give low values 1.04 | locus YDR363W, strain ESC2, hits give low values 0.896 | locus YER002W, strain NOP16, hits give low values 0.958 | locus YGR078C, strain PAC10, hits give low values 0.928 | locus YNL175C, strain NOP13, hits give low values 0.956 | locus YNL197C, strain WHI3, hits give low values 0.965 | locus YNL224C, strain SQS1, hits give low values 0.974
active: locus YCL061C, strain MRC1 (second series), hits give low values 0.938 | locus YGR229C, strain SMI1, hits give low values 0.742 | locus YOR083W, strain WHI5 (second series), hits give low values 0.855

CC(=O)OC/C=C(\C)CC/C=C(\C)CC/C=C(\C)CC/C=C(\C)CC/C=C(\C)CC/C=C(\C)CC/C=C(\C)CC/C=C(\C)CCC=C(C)C
inactive: locus YAL021C, strain ccr4, hits give low values 0.991 | locus YAL026C, strain drs2, hits give low values 0.973 | locus YAL030W, strain snc1, hits give low values 0.977 | locus YBL061C, strain skt5, hits give low values 0.981 | locus YBR009C, strain hhf1, hits give low values 0.98 | locus YBR023C, strain chs3, hits give low values 0.991 | locus YBR171W, strain sec66, hits give low values 0.98 | locus YBR231C, strain swc5, hits give low values 0.992 | locus YBR279W, strain paf1, hits give low values 0.987 | locus YCL011C, strain gbp2, hits give low values 0.959 | locus YCL016C, strain dcc1, hits give low values 0.981 | locus YCL061C, strain MRC1, hits give low values 0.997 | locus YCL069W, strain vba3, hits give low values 1 | locus YCR088W, strain abp1, hits give low values 0.995 | locus YDL005C, strain med2, hits give low values 0.976 | locus YDL040C, strain nat1, hits give low values 0.998 | locus YDR001C, strain nth1, hits give low values 0.966 | locus YDR069C, strain doa4, hits give low values 0.978 | locus YDR137W, strain rgp1, hits give low values 0.984 | locus YDR159W, strain sac3, hits give low values 1.02 | locus YDR195W, strain ref2 0.984 | locus YDR297W, strain sur2, hits give low values 0.993 | locus YDR334W, strain swr1, hits give low values 0.943 | locus YDR335W, strain msn5, hits give low values 0.982 | locus YDR392W, strain spt3, hits give low values 0.976 | locus YEL003W, strain gim4, hits give low values 0.98 | locus YEL037C, strain rad23, hits give low values 0.976 | locus YEL061C, strain CIN8 (second series), hits give low values 0.973 | locus YER015W, strain faa2, hits give low values 0.971 | locus YER016W, strain bim1, hits give low values 0.99 | locus YER111C, strain swi4, hits give low values 0.984 | locus YER155C, strain BEM2 (second series), hits give low values 1 | locus YFR010W, strain ubp6, hits give low values 0.967 | locus YGL167C, strain pmr1, hits give low values 0.981 | locus YGL173C, strain kem1, hits give low values 0.974 | locus YGL227W, strain vid30, hits give low values 0.987 | locus YGL240W, strain doc1, hits give low values 1.01 | locus YGL253W, strain hxk2, hits give low values 0.964 | locus YHR013C, strain ard1, hits give low values 0.969 | locus YHR027C, strain rpn1, hits give low values 0.974 | locus YHR030C, strain SLT2, hits give low values 1.04 | locus YHR079C, strain IRE1, hits give low values 1.04 | locus YHR142W, strain chs7, hits give low values 0.917 | locus YJL092W, strain hpr5, hits give low values 0.985 | locus YJL095W, strain BCK1 (second series), hits give low values 0.987 | locus YJL095W, strain BCK1, hits give low values 1.02 | locus YJL115W, strain asf1, hits give low values 0.951 | locus YJL129C, strain trk1, hits give low values 0.931 | locus YJL154C, strain vps35, hits give low values 0.971 | locus YJL164C, strain tpk1, hits give low values 0.976 | locus YJL166W, strain qcr8, hits give low values 0.99 | locus YJL187C, strain SWE1, hits give low values 0.986 | locus YJR066W, strain TOR1, hits give low values 1.01 | locus YKL160W, strain elf1, hits give low values 0.98 | locus YKR026C, strain gcn3, hits give low values 0.988 | locus YKR091W, strain srl3, hits give low values 0.984 | locus YLL001W, strain dnm1, hits give low values 0.968 | locus YLL026W, hits give low values 0.974 | locus YLL041C, strain sdh2, hits give low values 0.991 | locus YLR027C, strain aat2, hits give low values 0.997 | locus YLR113W, strain HOG1, hits give low values 0.991 | locus YLR221C, strain rsa3, hits give low values 0.942 | locus YLR258W, strain gsy2, hits give low values 0.997 | locus YLR262C, strain YPT6 (second series), hits give low values 0.996 | locus YLR320W, strain mms22, hits give low values 0.991 | locus YLR342W, strain FKS1, hits give low values 0.99 | locus YLR357W, strain rsc2, hits give low values 0.987 | locus YLR370C, strain arc18, hits give low values 0.994 | locus YLR384C, strain iki3, hits give low values 0.985 | locus YML120C, strain ndi1, hits give low values 0.977 | locus YMR058W, strain fet3, hits give low values 0.984 | locus YMR125W, strain sto1, hits give low values 0.939 | locus YMR129W, hits give low values 0.982 | locus YMR205C, strain PFK2, hits give low values 0.958 | locus YMR231W, strain pep5, hits give low values 0.989 | locus YNL071W, strain lat1, hits give low values 0.987 | locus YNL183C, strain NPR1, hits give low values 1.01 | locus YNL209W, strain ssb2, hits give low values 1 | locus YNL248C, strain rpa49, hits give low values 0.964 | locus YNL322C, strain KRE1 (second series), hits give low values 0.97 | locus YNR049C, strain mso1, hits give low values 0.975 | locus YOR001W, strain rrp6, hits give low values 1 | locus YOR070C, strain gyp1, hits give low values 0.984 | locus YOR080W, strain dia2, hits give low values 0.978 | locus YOR083W, strain WHI5, hits give low values 0.97 | locus YOR106W, strain vam3, hits give low values 0.909 | locus YOR231W, strain MKK1, hits give low values 1.02 | locus YOR265W, strain rbl2, hits give low values 0.996 | locus YOR270C, strain vph1, hits give low values 0.879 | locus YOR290C, strain snf2, hits give low values 0.941 | locus YPL051W, strain arl3, hits give low values 1 | locus YPL078C, strain atp4, hits give low values 0.977 | locus YPL106C, strain sse1, hits give low values 0.997 | locus YPL240C, strain hsp82, hits give low values 0.968 | locus YPL256C, strain CLN2, hits give low values 1.02

Reference: PubChem BioAssay AID1159580 (chemical genetic matrix, 2015)
